Screening results deposited in PubChem by National Center for Advancing Translational Sciences (NCATS).
AmpC inh no detg – inhibitors of E. coli AmpC beta-lactamase without detergent; P00811; 330,000 compounds, 0.52% hits; Potency, µM (series often up to 57.1 µM), for inactives: at the top dose activity change, negative = inhibition, actives largely listed as inhibitors; AmpC nitrocefin hydrolysis, absorbance 480 nm, 0.0001% Triton;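 also: plate controls were no compound for no effect and no enzyme for full effect; nearly all actives have a fitted effect of over 20% in size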
Target sequence (P00811 whole entry, looked up): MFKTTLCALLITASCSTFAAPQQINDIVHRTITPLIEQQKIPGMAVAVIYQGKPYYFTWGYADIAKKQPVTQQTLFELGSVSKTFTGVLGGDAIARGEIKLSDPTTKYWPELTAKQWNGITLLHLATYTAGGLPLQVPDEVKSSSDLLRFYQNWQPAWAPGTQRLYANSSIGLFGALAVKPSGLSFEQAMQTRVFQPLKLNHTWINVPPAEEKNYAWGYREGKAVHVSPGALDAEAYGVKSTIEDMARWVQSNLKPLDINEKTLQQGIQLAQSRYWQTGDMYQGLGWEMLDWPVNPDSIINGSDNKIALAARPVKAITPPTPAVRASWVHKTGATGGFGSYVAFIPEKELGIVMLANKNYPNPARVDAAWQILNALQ
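20 mM phosphate pH 7.0 + 0.01% (detergent screen) or 0.0001% Triton X-100; 5.3 nM AmpC reagent; cpd preinc 15 min RT; nitrocefin (800 uM stock) to start; A480 q20 s × 4 min; Activity was normalised to no-enzyme and no-compound control wells.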
AmpC detergent – AmpC beta-lactamase inhibition with detergent present | P00811 | AmpC hydrolysis of nitrocefin, absorbance 480 nm, 0.01% Triton | Potency, µM (doses to about 114 µM), for the others: at the top dose activity change, negative = inhibition, hits mostly inhibitors | 370,000 compounds, 0.041% hits | AID 485294;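 also: 0% = no-compound wells and -100% = no-enzyme wells; nearly all actives have a fitted effect of over 25% in size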
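AmpC (5.3 nM in the dispensed reagent) in 20 mM phosphate pH 7.0 with 0.01% (detergent screen) or 0.0001% Triton X-100 was preincubated with compounds for 15 min at room temperature. Nitrocefin was then added from an 800 uM solution, and hydrolysis was followed at 480 nm.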
Sm TGR block – S. mansoni TGR enzyme inhibition | Q962Y6 | 360,000 compounds, 3% hits | Potency, µM (top dose mostly 114 µM), for the others: at the highest dose activity change, negative = inhibition, hits mostly inhibitors | purified TGR, DTNB reduction, TNB absorbance 405 nm; also: nearly all actives have a fitted effect of over 60% in size
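First, TGR (20 nM dispensed) and NADPH were mixed with compound. Second, a 15 min room-temperature incubation followed. Third, further NADPH and then DTNB were added to start the reaction. Finally, TNB absorbance was monitored kinetically.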
Giardia FBPA inh-1 – Giardia lamblia aldolase inhibition; A8B2U2; Potency, µM (titrated, usually from 59.6 µM), inactives show at the highest dose activity, negative = inhibition, most hits filed as inhibitors; purified Giardia FBPA; AID 2451; 290,000 compounds, 0.71% hits; also: nearly all actives have a fitted effect of over 55% in size
Target sequence (A8B2U2 whole entry, looked up): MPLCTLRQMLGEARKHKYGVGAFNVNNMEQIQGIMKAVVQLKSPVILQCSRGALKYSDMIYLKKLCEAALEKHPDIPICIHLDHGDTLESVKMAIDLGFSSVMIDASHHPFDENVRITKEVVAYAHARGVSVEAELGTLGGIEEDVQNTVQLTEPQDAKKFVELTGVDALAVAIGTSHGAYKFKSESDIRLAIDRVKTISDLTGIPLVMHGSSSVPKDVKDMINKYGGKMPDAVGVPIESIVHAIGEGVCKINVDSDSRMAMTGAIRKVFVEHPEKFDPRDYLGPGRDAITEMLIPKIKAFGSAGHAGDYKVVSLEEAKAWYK
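Giardia FBPA (40 nM reagent) was preincubated 10 min at RT with compound (up to 57.5 uM final), then substrate plus GAPDH/TPI/NAD/arsenate coupling system with diaphorase/resazurin was added; resorufin fluorescence (525/598 nm) was read after 20 min.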
RE007 growth inh – less growth of the S. pombe RE007 Vpr strain; S. pombe RE007 Vpr strain, BacTiter-Glo ATP luminescence, 24 h; AID 651644; 360,000 compounds, 0.21% hits; Potency, µM (highest dose often 92.2 µM), for the others: at the highest dose activity change, negative = less growth, hits mostly inhibitors; active = well fitted falling curve with a large enough effect; inconclusive = small, poorly fitted or top-dose-only effect; inactive = no such curve, though single readings can be large or run the other way; also: nearly all actives have a fitted effect of over 50% in size
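Fission yeast RE007 carrying one integrated HIV-1 vpr copy, seeded at OD 0.01 in PMG+AL medium with 23 nL pinned compound. Grown 24 h at 30 degrees; viability read by BacTiter-Glo luminescence after 5 min.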
Giardia growth – inhibitors of Giardia lamblia growth. AID 2785. shares compounds with Giardia FBPA inh-1. Potency, µM (top dose mostly 57.5 µM), for inactives: at the top dose activity change, negative = inhibition, usual class: inhibitors. Giardia lamblia trophozoite growth inhibition. 1,500 compounds, 5% hits;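 also: trophozoites exposed to compound for 48 h at 37 °C; nearly all actives have a fitted effect of over 70% in size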
Mammalian tox – mammalian cytotoxicity of Giardia aldolase inhibitor hits | Potency, µM (doses to about 57.5 µM), for inactives: top-dose viability change, negative = toxicity, most hits filed as inhibitors | 1,500 compounds, 4% hits | AID 2786 | shares compounds with Giardia FBPA inh-1 | mammalian cell viability counter-screen, qHTS;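 also: Chinese hamster ovary cells used as mammalian cytotoxicity surrogate; viability measured as cellular ATP by luminescence; compound exposure lasted 48 h before reading; nearly all actives have a fitted effect of over 60% in size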
Giardia FBPA inh-2 – confirmation of Giardia fructose-bisphosphate aldolase inhibitors. purified Giardia aldolase enzyme activity, qHTS. AID 2787. 1,500 compounds, 5% hits. shares compounds with Giardia FBPA inh-1. Potency, µM (titrated, usually from 57.5 µM), inactives show at the top dose activity change, negative = inhibition, usual class: inhibitors; also: nearly all actives have a fitted effect of over 45% in size
Rabbit aldolase – blocks rabbit muscle aldolase in Giardia aldolase selectivity test; shares compounds with Giardia FBPA inh-1; Rabbit muscle FBPA enzyme inhibition, selectivity counter-screen; Potency, µM (top dose mostly 57.5 µM), inactives show top-dose activity, negative = inhibition, actives largely listed as inhibitors; 1,500 compounds, 4% hits; AID 2794; also: nearly all actives have a fitted effect of over 60% in size
GAPDH coupling – counter-screen for Giardia aldolase inhibitors: GAPDH coupling enzyme; shares compounds with Giardia FBPA inh-1; GAPDH coupling enzyme counterscreen, biochemical, qHTS; Potency, µM (doses to about 57.5 µM), inactives show at the top dose activity change, negative = inhibition, hits mostly inhibitors; 1,500 compounds, 6% hits; also: nearly all actives have a fitted effect of over 55% in size
Starred values were filed as active, the others as inactive; ? = inconclusive; / = no result shown; [ ] = dose if it differs, or a comment. A selection: hits, their analogues and other compounds. The true share with any hit is near 3.4%. Unless noted, calls follow the shape of the dose curve; as a rule, active = well fitted curve in the direction sought with a large enough effect; inconclusive = small, poorly fitted or top-dose-only effect, or another doubt; inactive = no such curve, though single readings can be large; an effect the other way counts as inactive or inconclusive. Unless noted, % is scaled to controls: 0 for no effect and ±100 for the full control effect; potency is read from the fitted curve at half-maximal effect.

SMILES | AmpC inh no detg | AmpC detergent | Sm TGR block | Giardia FBPA inh-1 | RE007 growth inh | others
COc1ccc(-c2noc(CCC(=O)Nc3cc(Cl)c(OC)cc3OC)n2)cc1 | 13% | -7% | 0% | -15% | ?
O=C(NC(=S)N1CCN(c2ccc(O)cc2)CC1)c1cccs1 | -14% | -6% | 0% | 13µM* | -4% | Giardia growth=15%;Mammalian tox=14%;Giardia FBPA inh-2=-19%;Rabbit aldolase=-2%;GAPDH coupling=19%
CCCc1ccc(S(=O)(=O)N2CCN(Cc3ccco3)CC2)cc1 | -8% | -8% | -23% | 1% | -9%
Cc1oc(/N=C/c2ccccc2O)c(C#N)c1C | -24% | 6% | -22% | -27% | 15%
CCOc1ccc(N=Nc2c(C)[nH]n(-c3ccccc3)c2=O)cc1 | -37% | -17% | ? | 7.9µM* | 14% | Giardia growth=-5%;Mammalian tox=1%;Giardia FBPA inh-2=1%;Rabbit aldolase=4%;GAPDH coupling=8%
Cc1cccnc1NC(=S)Nc1ccc(F)cc1F | -12% | -1% | ? | 20µM* | -17% | Giardia growth=?;Mammalian tox=6%;Giardia FBPA inh-2=-3%;Rabbit aldolase=12%;GAPDH coupling=-6%
CC(=O)Nc1nc(NCc2ccccc2Cl)n(-c2ccccc2)n1 | -13% | -1% | -20% | 8% | 0%
COc1ccccc1CN1CC(C(=O)N(C)Cc2ccncc2C)CCC1=O (centres undefined) | 11% | 5% | -15% | / | 10%
CCC1Oc2ccccc2N(CC(=O)NCCN2CCc3ccccc3C2)C1=O (centres undefined) | 49% | 2% | 21% | 16µM* | 1% | Giardia growth=-22%;Mammalian tox=18%;Giardia FBPA inh-2=6%;Rabbit aldolase=9%;GAPDH coupling=1%
O=[N+]([O-])c1ccc(Sc2cccc[n+]2[O-])c2nonc12 | -25% | -10% | 0.28µM* | 0.35µM* | 10µM* | Giardia growth=2µM*;Mammalian tox=2.2µM*;Giardia FBPA inh-2=6.3µM*;Rabbit aldolase=16µM*;GAPDH coupling=6.3µM*
CC(C)CC(=O)N1CCN(Cc2ccc(Cl)cc2)CC1 | 12% | ? | -19% | 28µM* | 3% | Giardia growth=-30%;Mammalian tox=-3%;Giardia FBPA inh-2=0%;Rabbit aldolase=4%;GAPDH coupling=8%
CCc1c(C)sc(NC(=O)c2cccs2)c1C#N | -27% | 2% | -2% | ? | -17%
Cc1ccc(C2=NC(=O)/C(=C/c3cc(O)c(O)c(Br)c3)S2)cc1 | 18µM* | 2% | -32% | 16µM* | -5% | Giardia growth=7%[10.4 µM];Mammalian tox=-18%;Giardia FBPA inh-2=-15%;Rabbit aldolase=-9%;GAPDH coupling=10%
Cc1csc(SCC(=O)NC(=O)NC(C)C)n1 | -6%[11.4 µM] | ? | 7% | 6% | 1%
COc1cc(NC(=O)CN(C)CCOc2ccccc2)c(C)cc1[N+](=O)[O-] | 115% | -4% | -36% | 3% | -26%
CSc1nc(C)cc(Oc2ccc(=O)[nH]n2)n1 | -6% | 2% | 0% | 0% | 3%
COc1ccccc1OCC(=O)NNC(=O)c1cnccn1 | -9% | -4% | 27% | 16µM* | 4% | Giardia growth=?;Mammalian tox=3%;Giardia FBPA inh-2=-1%;Rabbit aldolase=-1%;GAPDH coupling=7%
NC(=S)N=Nc1ccc(NN=C(N)N)cc1 | -24% | ? | 50µM* | 10µM* | -20% | Giardia growth=22%;Mammalian tox=-3%;Giardia FBPA inh-2=?;Rabbit aldolase=?;GAPDH coupling=?
NC(c1ccccc1)c1cccnc1 (centres undefined) | -7% | -16% | -26% | 10µM* | 9% | Giardia growth=1%;Mammalian tox=20%;Giardia FBPA inh-2=11%;Rabbit aldolase=4%;GAPDH coupling=12%
CCOC(=O)N1CCC(NC(=O)Cn2cc3c(n2)CCC(C)C3)CC1 (centres undefined) | 19% | -5% | -1% | -1% | -1%
Cc1cc(C)n(S(=O)(=O)c2ccccc2)n1 | -20% | 9% | 1% | -9% | 2%
O=c1oc2c(O)c(O)cc3c(=O)oc4c(O)c(O)cc1c4c23 | -36% | ? | -28% | 2µM* | 5% | Giardia growth=15%;Mammalian tox=4%;Giardia FBPA inh-2=?;Rabbit aldolase=?;GAPDH coupling=?
O=[N+]([O-])c1ccc2c(c1)nc1n2CCN(CC2CCCO2)C1 (centres undefined) | -9% | -5% | ? | -1% | -11%
COc1ccc(OCCSc2nc3ccccc3c(=O)[nH]2)cc1 | -34% | 1% | 0% | -2% | 8%
COc1cc(Cl)c(C)cc1NC(=O)C1CCN(c2nc3ccccc3n3cccc23)CC1 | / | 17% | -17% | / | /
SMILES | AmpC inh no detg | AmpC detergent | Sm TGR block | Giardia FBPA inh-1 | RE007 growth inh | others
CCSC1=N/C(=C\c2ccc(-c3ccccc3[N+](=O)[O-])o2)C(=O)S1 | -33% | 6% | 4% | ? | -1% | Giardia growth=6%[38.3 µM];Mammalian tox=-19%;Giardia FBPA inh-2=-20%;Rabbit aldolase=-5%;GAPDH coupling=-18%
COc1cc(Cl)c(C)cc1NC(=S)NN | -32% | -5% | -1% | 20µM* | -11% | Giardia growth=?;Mammalian tox=1%;Giardia FBPA inh-2=3%;Rabbit aldolase=3%;GAPDH coupling=8%
O=c1[nH]cc(I)cc1I | -20% | 4% | 2% | 10µM* | / | Giardia growth=-28%;Mammalian tox=13%;Giardia FBPA inh-2=-8%;Rabbit aldolase=3%;GAPDH coupling=-3%
Cc1ccccc1OCC(=O)Nc1ccccc1-c1ccccc1 | 5% | -6% | -15% | -4% | -14%
CCN(c1cc(C)cc(C)c1)S(=O)(=O)c1nnc(NC(=O)C2CCCCC2)s1 | / | 22% | 2% | / | /
COC(=O)c1cc(OC)c(OC)cc1NC(=S)NC(=O)c1ccco1 | 0% | 2% | 11µM* | 13µM* | -3% | Giardia growth=18%;Mammalian tox=-16%;Giardia FBPA inh-2=0%;Rabbit aldolase=3%;GAPDH coupling=14%
O=C(CSc1n[nH]c(-c2cccnc2)n1)Nc1ccccc1[N+](=O)[O-] | -38% | -4% | 2% | 25µM* | -18% | Giardia growth=?;Mammalian tox=-7%;Giardia FBPA inh-2=-6%;Rabbit aldolase=2%;GAPDH coupling=5%
NC(=O)c1c(NC(=O)c2ccccc2)sc2c1CCN(Cc1ccccc1)C2 | -17% | -7% | -17% | 16µM* | -3% | Giardia growth=?;Mammalian tox=-17%;Giardia FBPA inh-2=0%;Rabbit aldolase=2%;GAPDH coupling=10%
CC(C)C(=O)Nc1sc2c(c1C(N)=O)CCN(Cc1ccccc1)C2 | 0% | -7% | -7% | 28µM* | 4% | Giardia growth=3%[10.4 µM];Mammalian tox=-11%;Giardia FBPA inh-2=1%;Rabbit aldolase=3%;GAPDH coupling=-18%
CC(C)c1cccc(OCCCCN(C)C)c1 | 56% | -1% | -3% | 16µM* | 3% | Giardia growth=?;Mammalian tox=-6%;Giardia FBPA inh-2=8%;Rabbit aldolase=6%;GAPDH coupling=2%
Cc1ccc2nc(-c3ccncc3)[nH]c2c1 | -4% | 0% | -8% | -1% | -5%
